Measured values reported in PubChem BioAssay (NCATS).
Results filed as inconclusive are left out. Some of the results follow. Activity calls are given as the source filed them. Calls come from the whole dose curve; as a rule, active = well fitted curve in the direction sought with a large enough effect; inconclusive = small, poorly fitted or top-dose-only effect, or another doubt; inactive = no such curve, though single readings can be large; an effect the other way counts as inactive or inconclusive.

What was measured:
[1] = molecular target: Rap guanine nucleotide exchange factor 3 (Homo sapiens) (UniProt O95398); experiment: Confirmatory qHTS for antagonist of cAMP-regulated guanine nucleotide exchange factor 3 (EPAC1) (AID 1645880); details: EPAC1 Rap1B-BODIPY-GDP exchange, fluorescence; activity, negative = inhibition: at 115 µM (top of the series); note: nearly all actives have a fitted effect of over 55% in size; note: potency is the fitted concentration of half-maximal effect;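 for activity, negative = inhibition: plate controls were DMSO only for no effect and full effect of the ATA control for full effect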
In short: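 Released BODIPY-GDP fluoresces less than Rap1-bound BODIPY-GDP; the signal is followed at 480/540 nm at 5-min intervals over 30 min, after 5 min at room temperature. Reactions contain 100 nM EPAC1, 250 nM RAP1B-BODIPY-GDP and 50 uM GDP; results are normalized to ATA and DMSO.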

[2] = molecular target: Rap guanine nucleotide exchange factor 3 (Homo sapiens) (UniProt O95398); experiment: Confirmatory qHTS for agonist of cAMP-regulated guanine nucleotide exchange factor 3 (EPAC1) (AID 1645881);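 note: EPAC1 catalysed release of BODIPY-GDP from Rap1B seen as fluorescence loss; 100% = effect of cAMP agonist control; nearly all actives have a fitted effect of over 75% in size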
[3] = molecular target: Rap guanine nucleotide exchange factor 4 (Homo sapiens) (UniProt Q8WZA2); experiment: Confirmatory qHTS for agonist of cAMP-regulated guanine nucleotide exchange factor 4 (EPAC2) (AID 1645884);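 note: nucleotide exchange releases bodipy-GDP from Rap1 and this lowers its fluorescence; % is set by controls: 0 for no effect and ±100 for the full control effect; nearly all actives have a fitted effect of over 65% in size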
[4] = molecular target: Rap guanine nucleotide exchange factor 4 (Homo sapiens) (UniProt Q8WZA2); experiment: Confirmatory qHTS for antagonist of cAMP-regulated guanine nucleotide exchange factor 4 (EPAC2) (AID 1645885); note: % is set by controls: 0 for no effect and ±100 for the full control effect; nearly all actives have a fitted effect of over 25% in size
[5] = molecular target: Rap guanine nucleotide exchange factor 3 (Homo sapiens) (UniProt O95398); experiment: Counterscreen qHTS for antagonist of cAMP-regulated guanine nucleotide exchange factor 3 (EPAC1) (AID 1645888); note: % of control where 0% means no effect
In short: (§1)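 Measured: fluorescence of BODIPY-GDP bound to Rap1B, which falls as exchange proceeds. Conditions include 50 uM competing GDP, 5 and 30 min reads, and a later cAMP challenge for antagonist detection.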

[6] = molecular target: Rap guanine nucleotide exchange factor 3 (Homo sapiens) (UniProt O95398); experiment: Counterscreen qHTS for agonist of cAMP-regulated guanine nucleotide exchange factor 3 (EPAC1) (AID 1645889); note: % of control where 0% means no effect; nearly all actives have a fitted effect of over 40% in size
In short: as §1

[7] = Counterscreen for APE1 Inhibitors: Fluorescent Dye Displacement Assay (AID 2564);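 note: loss of thiazole orange fluorescence as the dye is displaced from duplex DNA; 0% = ThO with dsDNA and no compound and -100% = ThO without dsDNA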
In short: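 Signal: ThO fluorescence (ex 480 nm/em 540 nm) on binding 50 nM dsDNA; displacement by test compound reduces it. Conditions: 250 nM dye, 50 mM Tris-HCl pH7.5, 2 mM MgCl2, 50mM NaCl, 0.01% Tween-20.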

[8] = molecular target: Endonuclease 4 (Escherichia coli (strain K12)) (UniProt P0A6C1); experiment: Counterscreen for APE1 Inhibitors: qHTS Assay for Inhibitors of Endonuclease IV (AID 2565);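 note: plate controls were uninhibited enzyme wells for no effect and no enzyme buffer wells for full effect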
In short: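 Enzyme (2 nM) + compound, 15 min RT; add 50 nM TAMRA/BHQ-2 THF-site dsDNA; kinetic read ex525/em598, 3 reads/60 s; activity = read 3 − read 1. Buffer Tris pH 7.5, 50 mM NaCl, 2 mM MgCl2, DTT, Tween-20.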

[9] = molecular target: DNA repair nuclease/redox regulator APEX1 (Homo sapiens) (UniProt P27695); experiment: Confirmation qHTS Assay for Inhibitors of the Human Apurinic/apyrimidinic Endonuclease 1 (APE1) (AID 2572); details: purified APE1, fluorogenic abasic-site DNA cleavage; note: potency is the fitted concentration of half-maximal effect; nearly all actives have a fitted effect of over 30% in size
In short: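 Confirmation qHTS in dose-response format: APE1 exposed to compound 15 min at RT, then reaction started with 50 nM final TAMRA/BHQ-2 abasic substrate. Three fluorescence reads 60 s apart; endpoint minus initial read gives progress.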

[10] = molecular target: DNA repair nuclease/redox regulator APEX1 (Homo sapiens) (UniProt P27695); experiment: qHTS FP-Based Assay for Inhibitors of the Human Apurinic/apyrimidinic Endonuclease 1 (APE1) (AID 2573); note: % is set by controls: 0 for no effect and ±100 for the full control effect
[11] = HepG2 viability counterscreen (readout 2: ATP content) against the NCATS DSHEA and TCM libraries (AID 1794840);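 note: HepG2 cells exposed to substances for about 24 h; 0% is about no effect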
In short: (§2)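 Readout 1: cellular protease activity, GF-AFC substrate (25 uM final, 30 min, fluorescence 380/510 nm). Readout 2: ATP content by CellTiter-Glo luminescence after 30 min at RT. Both follow ~24 h exposure of HepG2 cells (1,000/well) to substances.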

[12] = HepG2 viability counterscreen (readout 1: protease activity) against the NCATS DSHEA and TCM libraries (AID 1794841);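 note: cells exposed to compounds for about 24 h before the protease read; 0% is about no effect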
In short: as §2

[13] = molecular target: Cytochrome P450 3A4 (Homo sapiens) (UniProt P08684); experiment: qHTS for inhibitors of CYP3A4 against the NCATS DSHEA and TCM libraries (AID 1919971);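 note: % is set by controls: 0 for no effect and ±100 for the full control effect; inhibition lowers luminescence from luciferin made by CYP3A4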
In short: (§3)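 Each CYP isoform and its pro-luciferin substrate, at isoform-specific final concentrations, were preincubated 15 min at RT with substances. NADPH regeneration solution (1x) started a 30-45 min reaction, and P450-Glo luminescence was read.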

[14] = molecular target: Cytochrome P450 2D6 (Homo sapiens) (UniProt P10635); experiment: qHTS for inhibitors of CYP2D6 against the NCATS DSHEA and TCM libraries (AID 1919972); note: % is set by controls: 0 for no effect and ±100 for the full control effect
In short: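 CYP2D6 enzyme with pro-luciferin substrate in manufacturer buffer (typically 100 mM KPO4), preincubated 15 min RT with substances (most at 19.5 nM upward); NADPH regeneration system (1x) started 30–45 min RT reaction; P450-Glo luminescence read after 30 min; quinidine as intraplate control.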

[15] = molecular target: Cytochrome P450 2C9 (Homo sapiens) (UniProt P11712); experiment: qHTS for inhibitors of CYP2C9 against the NCATS DSHEA and TCM libraries (AID 1919973);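 note: luminogenic pro-luciferin CYP2C9 substrate turned into luciferin with NADPH regeneration; % is set by controls: 0 for no effect and ±100 for the full control effect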
In short: as §3

[16] = KB-3-1 P-gp reporter qHTS against the NCATS DSHEA and TCM libraries (AID 1919975); note: 0% is about no effect
In short: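 Cell viability by CellTiter-Glo luminescence following ~72 h compound exposure (concentration-response). Uses parental, non-P-gp-overexpressing KB-3-1 line, 500 cells/well in DMEM/10% FBS, attached ~4 h before dosing.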

[17] = molecular target: Cytochrome P450 1A2 (Homo sapiens) (UniProt P05177); experiment: qHTS for inhibitors of CYPIA2 against the NCATS DSHEA and TCM libraries (AID 1919976); note: % is set by controls: 0 for no effect and ±100 for the full control effect
In short: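 Reaction started with 1x NADPH regeneration solution and run 30-45 min, room temperature, protected from light, after compounds sat 15 min with CYP1A2 and pro-luciferin substrate. P450-Glo detection gave luminescence; furafylline served as control.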

[18] = qHTS Counterscreen for compound interference against the NCATS DSHEA and TCM libraries (AID 1919978); details: firefly luciferase detection reagent interference, luminescence;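 note: compounds preincubated with 1 µM D-luciferin or buffer before detection reagent; % of control where 0% means no effect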
In short: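 With 1 uM D-luciferin or phosphate buffer only, compounds at final 19.5 nM–39.8 uM were incubated for 15 min at room temperature. Luciferase detection reagent was then added, and luminescence was measured after a further 30 min at room temperature.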

[19] = Dual reporter qHTS for agonist of Pregnane X Receptor (hPXR) against the NCATS DSHEA and TCM libraries: Fluorescence readout (AID 1920058); note: 0% is about no effect
In short: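 Viability readout (CellTiter-Fluor, 405/540 nm, 1 h) from agonist-mode PXR dual reporter in hPXR-Luc HepG2 cells. Substances ~24 h, 37 °C, 5% CO2; rifampicin reference, tetraoctyl ammonium bromide cytotoxic control.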

Sequence of Rap guanine nucleotide exchange factor 3 (Homo sapiens) (O95398 whole entry, looked up): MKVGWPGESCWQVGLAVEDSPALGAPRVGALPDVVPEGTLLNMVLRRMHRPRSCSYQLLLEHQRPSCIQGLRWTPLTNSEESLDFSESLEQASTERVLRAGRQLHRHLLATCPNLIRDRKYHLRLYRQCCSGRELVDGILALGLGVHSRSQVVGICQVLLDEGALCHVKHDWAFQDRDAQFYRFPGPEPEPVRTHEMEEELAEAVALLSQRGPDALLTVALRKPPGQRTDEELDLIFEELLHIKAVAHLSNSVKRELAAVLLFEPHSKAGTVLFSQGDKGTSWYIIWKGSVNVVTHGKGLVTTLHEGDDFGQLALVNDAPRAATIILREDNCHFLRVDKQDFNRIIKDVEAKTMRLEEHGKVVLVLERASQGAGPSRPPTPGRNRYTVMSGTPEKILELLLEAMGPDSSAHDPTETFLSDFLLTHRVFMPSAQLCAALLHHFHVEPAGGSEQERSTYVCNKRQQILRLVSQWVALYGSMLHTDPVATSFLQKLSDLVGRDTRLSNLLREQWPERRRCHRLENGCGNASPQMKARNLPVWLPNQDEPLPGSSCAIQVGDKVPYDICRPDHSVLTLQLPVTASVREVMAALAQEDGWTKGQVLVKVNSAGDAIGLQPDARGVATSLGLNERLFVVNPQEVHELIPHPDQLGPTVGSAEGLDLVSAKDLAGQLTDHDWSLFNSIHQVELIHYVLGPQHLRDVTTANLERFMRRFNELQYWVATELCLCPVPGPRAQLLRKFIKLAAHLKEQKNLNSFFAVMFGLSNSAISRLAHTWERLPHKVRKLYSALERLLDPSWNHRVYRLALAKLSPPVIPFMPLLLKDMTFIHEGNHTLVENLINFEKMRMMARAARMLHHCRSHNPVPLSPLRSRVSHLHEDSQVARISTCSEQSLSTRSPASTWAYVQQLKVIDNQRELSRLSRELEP
Sequence of Rap guanine nucleotide exchange factor 4 (Homo sapiens) (Q8WZA2 whole entry, looked up): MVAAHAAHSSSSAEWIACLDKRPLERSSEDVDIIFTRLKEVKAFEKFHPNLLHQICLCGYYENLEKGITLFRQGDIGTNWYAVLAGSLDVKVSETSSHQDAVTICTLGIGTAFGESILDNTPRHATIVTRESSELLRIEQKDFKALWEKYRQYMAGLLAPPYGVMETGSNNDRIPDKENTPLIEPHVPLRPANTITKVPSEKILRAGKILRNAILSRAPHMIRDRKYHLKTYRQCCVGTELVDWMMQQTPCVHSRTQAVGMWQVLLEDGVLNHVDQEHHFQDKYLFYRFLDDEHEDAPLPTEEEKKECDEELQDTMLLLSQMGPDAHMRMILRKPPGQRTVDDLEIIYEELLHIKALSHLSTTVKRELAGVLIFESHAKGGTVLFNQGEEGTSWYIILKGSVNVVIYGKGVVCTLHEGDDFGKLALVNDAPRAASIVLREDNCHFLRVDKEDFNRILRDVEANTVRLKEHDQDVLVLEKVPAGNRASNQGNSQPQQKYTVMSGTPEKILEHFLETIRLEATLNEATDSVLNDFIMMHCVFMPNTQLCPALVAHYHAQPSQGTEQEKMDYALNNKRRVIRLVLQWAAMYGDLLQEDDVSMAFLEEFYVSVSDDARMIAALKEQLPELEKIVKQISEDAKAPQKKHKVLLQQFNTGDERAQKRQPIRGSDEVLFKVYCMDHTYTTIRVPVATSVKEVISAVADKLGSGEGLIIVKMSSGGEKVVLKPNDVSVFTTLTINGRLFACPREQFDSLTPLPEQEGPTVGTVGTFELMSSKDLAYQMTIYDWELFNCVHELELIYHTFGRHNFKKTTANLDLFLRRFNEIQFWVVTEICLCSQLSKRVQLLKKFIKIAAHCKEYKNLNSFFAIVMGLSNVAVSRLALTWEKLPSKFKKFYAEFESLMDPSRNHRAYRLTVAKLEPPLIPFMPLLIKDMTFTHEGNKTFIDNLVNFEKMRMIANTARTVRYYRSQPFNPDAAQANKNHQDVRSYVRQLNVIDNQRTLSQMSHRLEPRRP
Sequence of DNA repair nuclease/redox regulator APEX1 (Homo sapiens) (P27695 whole entry, looked up): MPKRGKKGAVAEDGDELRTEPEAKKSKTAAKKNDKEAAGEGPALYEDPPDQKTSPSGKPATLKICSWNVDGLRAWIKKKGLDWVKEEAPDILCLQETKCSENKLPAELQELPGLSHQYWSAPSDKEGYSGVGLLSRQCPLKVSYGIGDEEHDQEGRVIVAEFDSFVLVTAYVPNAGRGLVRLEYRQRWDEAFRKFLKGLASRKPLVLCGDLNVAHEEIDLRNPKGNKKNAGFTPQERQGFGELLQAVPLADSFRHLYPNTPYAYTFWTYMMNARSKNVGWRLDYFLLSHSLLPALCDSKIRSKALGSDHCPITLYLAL
Sequence of Cytochrome P450 1A2 (Homo sapiens) (P05177 whole entry, looked up): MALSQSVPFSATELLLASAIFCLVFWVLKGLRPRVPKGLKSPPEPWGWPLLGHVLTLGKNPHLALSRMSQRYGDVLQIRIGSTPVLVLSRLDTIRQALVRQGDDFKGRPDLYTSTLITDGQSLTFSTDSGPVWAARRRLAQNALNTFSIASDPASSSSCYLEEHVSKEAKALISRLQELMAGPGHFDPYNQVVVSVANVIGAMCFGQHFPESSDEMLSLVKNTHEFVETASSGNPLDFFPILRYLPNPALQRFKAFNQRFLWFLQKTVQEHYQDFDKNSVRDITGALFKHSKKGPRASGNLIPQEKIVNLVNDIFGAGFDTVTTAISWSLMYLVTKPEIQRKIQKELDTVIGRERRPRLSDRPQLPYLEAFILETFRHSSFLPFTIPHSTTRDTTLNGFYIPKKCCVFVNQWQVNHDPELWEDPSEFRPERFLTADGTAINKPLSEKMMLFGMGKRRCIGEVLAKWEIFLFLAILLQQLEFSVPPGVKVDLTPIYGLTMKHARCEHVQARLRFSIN
Sequence of Cytochrome P450 3A4 (Homo sapiens) (P08684 whole entry, looked up, canonical isoform): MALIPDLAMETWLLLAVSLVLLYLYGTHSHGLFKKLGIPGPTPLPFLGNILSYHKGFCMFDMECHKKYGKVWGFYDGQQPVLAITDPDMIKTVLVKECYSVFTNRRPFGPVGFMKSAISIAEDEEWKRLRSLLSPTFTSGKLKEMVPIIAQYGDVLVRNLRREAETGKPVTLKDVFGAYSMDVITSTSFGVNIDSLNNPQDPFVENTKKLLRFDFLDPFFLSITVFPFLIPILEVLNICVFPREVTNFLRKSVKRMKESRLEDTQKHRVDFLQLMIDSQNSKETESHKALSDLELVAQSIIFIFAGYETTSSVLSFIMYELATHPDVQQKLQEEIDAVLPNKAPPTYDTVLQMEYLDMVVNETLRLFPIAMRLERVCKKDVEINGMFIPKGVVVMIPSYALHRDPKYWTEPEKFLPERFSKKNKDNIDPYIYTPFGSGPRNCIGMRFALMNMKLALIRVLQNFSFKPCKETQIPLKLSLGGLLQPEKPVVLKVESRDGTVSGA
Sequence of Cytochrome P450 2D6 (Homo sapiens) (P10635 whole entry, looked up): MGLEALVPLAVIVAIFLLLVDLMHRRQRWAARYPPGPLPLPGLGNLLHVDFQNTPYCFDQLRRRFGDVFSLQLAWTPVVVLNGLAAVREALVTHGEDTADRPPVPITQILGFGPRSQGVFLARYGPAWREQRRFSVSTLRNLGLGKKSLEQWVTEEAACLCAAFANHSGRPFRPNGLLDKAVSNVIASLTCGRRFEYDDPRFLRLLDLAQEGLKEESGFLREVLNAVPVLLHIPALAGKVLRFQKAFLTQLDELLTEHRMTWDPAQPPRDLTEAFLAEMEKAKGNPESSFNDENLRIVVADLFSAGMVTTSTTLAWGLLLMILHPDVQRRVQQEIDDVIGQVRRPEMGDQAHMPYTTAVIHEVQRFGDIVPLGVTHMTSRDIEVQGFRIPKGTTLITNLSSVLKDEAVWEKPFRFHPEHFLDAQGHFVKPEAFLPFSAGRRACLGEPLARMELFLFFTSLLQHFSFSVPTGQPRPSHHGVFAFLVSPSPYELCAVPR
Sequence of Cytochrome P450 2C9 (Homo sapiens) (P11712 whole entry, looked up): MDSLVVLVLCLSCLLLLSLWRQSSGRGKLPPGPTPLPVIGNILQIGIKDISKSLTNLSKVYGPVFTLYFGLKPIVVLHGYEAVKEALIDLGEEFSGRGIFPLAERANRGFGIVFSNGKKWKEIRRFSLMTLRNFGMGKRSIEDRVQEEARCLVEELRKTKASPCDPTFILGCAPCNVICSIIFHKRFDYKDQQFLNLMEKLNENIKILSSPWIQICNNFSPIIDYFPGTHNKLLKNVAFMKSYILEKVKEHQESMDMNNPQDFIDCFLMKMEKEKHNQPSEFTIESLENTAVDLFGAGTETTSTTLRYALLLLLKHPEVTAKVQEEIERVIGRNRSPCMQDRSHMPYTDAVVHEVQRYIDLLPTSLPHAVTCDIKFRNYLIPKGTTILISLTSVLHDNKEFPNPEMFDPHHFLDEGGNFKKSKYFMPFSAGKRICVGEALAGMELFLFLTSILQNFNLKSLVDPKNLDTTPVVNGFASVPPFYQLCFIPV

CCN1CCN(c2ccc(S(=O)(=O)N3CCCCC3)cc2NC(=O)C(C)Oc2ccc(F)cc2)CC1 (configuration not stated)
inactive: Potency [1] | Potency [2] | Potency [3] | Potency [4] | Potency [5] | Potency [6]

C/C(Cc1ccccc1)=N\NC(=O)c1cccnc1
inactive: Potency [1] | Potency [2] | activation [3] 21.1% [at 17.1 µM, percent relative to cAMP agonist control] | Potency [4] | activity change, negative = inhibition [5] -5.84% [at 30.8 µM] | activation [6] 15.7% [at 30.8 µM]

COC(=O)c1ccccc1NC(=O)c1nn(-c2ccc(OC)cc2)c(=O)c2c1c1ccccc1n2C
inactive: Potency [1] | Potency [2] | Potency [3] | Potency [4] | Potency [5] | Potency [6]

COc1c(O)cc2oc(-c3ccc(O)c(O)c3)cc(=O)c2c1O
active: Potency [9] 6.31 µM | Potency [1] 10.7 µM
inactive: outcome [7] | outcome [8] | outcome [10] | Potency [2] | Potency [3] | Potency [4] | Potency [5] | Potency [6]

O=C1NC(=S)S/C1=C\c1ccc(SCc2ccccc2)o1
active: Potency [1] 21.3 µM
inactive: Potency [2] | Potency [3] | Potency [4] | Potency [5] | Potency [6]

Cc1ccc(C)c(CSc2nnc(C)n3c2cc2sccc23)c1
inactive: Potency [1] | Potency [2] | Potency [3] | Potency [4] | Potency [5] | Potency [6]

COc1ccc(-n2ccn(Cc3ccc(C)cc3)c(=O)c2=O)cc1OC
inactive: Potency [1] | Potency [2] | Potency [3] | Potency [4] | Potency [5] | Potency [6]

COc1ccc(OCC(=O)OCCNC(=O)c2cccnc2)cc1
inactive: Potency [1] | Potency [2] | activation [3] -1.04% [at 17.1 µM, percent relative to cAMP agonist control] | Potency [4] | activity change, negative = inhibition [5] -8.99% [at 30.8 µM] | activation [6] 0.499% [at 30.8 µM]

O=C(/C=C/c1ccc(O)c(O)c1)O[C@@H]1C[C@](O)(C(=O)O)C[C@@H](O)[C@H]1O
inactive: Potency [1] | Potency [2] | activation [3] 5.11% [at 17.1 µM, percent relative to cAMP agonist control] | Potency [4] | activity change, negative = inhibition [5] -13.1% [at 30.8 µM] | activation [6] -1.95% [at 30.8 µM] | outcome [11] | outcome [12] | Potency [13] | Potency [14] | Potency [15] | outcome [16] | Potency [17] | max response [18] 0.087% | outcome [19]
